# Rows were chosen to be rich in hits. Some 3.4% of all compounds tested hit in one or more screens of this group.
# FBW7 activator: human FBW7 E3 ligase activation, primary screen; Q969H0; AlphaScreen FBW7–phospho-cyclin E peptide binding, activator screen; normalized activity (activation), % at 26.1 µM; 650,000 tested, 0.13% active; AID 1259310; in the data active = normalized activity above about 1.9%;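 note: purified mutant Fbw7 with reduced substrate affinity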
# MITF primary: blocks human microphthalmia-associated transcription factor | AlphaScreen MITF homodimerization, bead proximity signal | inhibition, % at 2.6 µM | 650,000 tested, 0.91% active | AID 1259374; in the data active = inhibition above about 50%;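 note: 0% = vehicle wells with protein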
# TEAD-YAP block: TEAD-YAP interaction inhibition. HEK-TIYL cells, TEAD-Gal4/YAP UAS-luciferase luminescence. inhibition, % at 9.12 µM. 640,000 tested, 1.4% active. AID 1259422; in the data active = inhibition above about 32%;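 note: 0% = median of test compound wells and 100% = reference inhibitor wells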
# GPR151 activ: activators of human GPR151; Q8TDV0; PathHunter beta-arrestin GPR151 cells, luminescence; activation, % at 11.2 µM; 650,000 tested, 1% active; in the data active = activation above about 4.9%;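 note: 0% = median of compound wells and 100% = cells with positive control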
# Target sequence (Q8TDV0 whole entry, looked up): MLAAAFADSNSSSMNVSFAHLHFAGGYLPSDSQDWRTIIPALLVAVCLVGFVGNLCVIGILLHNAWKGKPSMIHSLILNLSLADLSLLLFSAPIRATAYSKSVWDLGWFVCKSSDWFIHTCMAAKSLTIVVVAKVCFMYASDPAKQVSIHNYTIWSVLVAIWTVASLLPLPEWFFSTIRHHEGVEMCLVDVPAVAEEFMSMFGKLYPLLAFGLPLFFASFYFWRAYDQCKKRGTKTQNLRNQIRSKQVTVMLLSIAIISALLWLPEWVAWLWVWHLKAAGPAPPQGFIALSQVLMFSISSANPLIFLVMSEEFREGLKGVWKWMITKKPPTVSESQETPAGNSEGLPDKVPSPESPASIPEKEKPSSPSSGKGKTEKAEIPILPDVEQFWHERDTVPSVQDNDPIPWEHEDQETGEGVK
# The depositor's hits bear a star.
SMILES,FBW7 activator,MITF primary,TEAD-YAP block,GPR151 activ
COC(=O)c1ccc(Cl)cc1NC(=O)c1cc(OC)ccc1Br,0.0,-2.9,36.7*,-1.1
COc1ccc(NCC(=O)n2c(C)c(C)c3ccccc32)cc1,0.2,8.5,52.5*,-0.9
Fc1ccccc1Nc1nnc(SCC2CCCCO2)s1 (configuration not stated),0.2,-1.0,73.1*,-9.9
COc1ccc(/C=C(/NC(=O)c2cc(OC)c(OC)c(OC)c2)C(=O)NCC(=O)O)c(OC)c1,0.5,6.2,-4.1,0.6
CCCNC(=O)C(=O)NCC1CCCN1S(=O)(=O)c1ccc(C)cc1 (configuration not stated),0.0,3.1,9.6,2.5
CC(=O)OC1c2cc(C)ccc2NC(c2ccc(Cl)cc2)C1(C)C (configuration not stated),0.3,8.4,14.3,1.4
C=CCn1c(SCC(=O)Nc2ccc(C)cc2)nc2sc(CC)cc2c1=O,0.1,-4.8,-1.2,0.6
COCCNc1ccc2ncc(-c3ccc(F)cc3)n2n1,0.0,-8.7,14.1,-0.1
CCN(C(=O)c1coc(=O)c2ccccc12)c1ccccc1F,-0.1,10.7,34.7*,2.0
COCCNc1ccnc2c(-c3ccc(F)c(Cl)c3)cnn12,1.9*,2.1,-0.6,0.0
COc1ccc(OCC(CN(C)C2=NS(=O)(=O)c3ccccc32)OC(=O)c2ccc(OC)cc2)cc1 (configuration not stated),-0.1,-0.9,-5.0,0.1
COc1ccccc1N1CC(O)=C(c2ccccc2)C1=N,0.1,6.3,-7.5,-1.1
O=C(NCCc1cnccn1)c1cc(COc2ccc3ncccc3c2)on1,0.0,7.8,10.3,-0.8
CCOC(=O)c1ccc(CN(Cc2ccc(C)cc2)S(=O)(=O)c2ccc(F)c(C(=O)Nc3cccc(Cl)c3Cl)c2)cc1,-0.2,0.7,2.0,-1.2
CC(=O)N1CCc2c(sc(NC(=O)Cc3cccc4ccccc34)c2C(N)=O)C1,0.0,5.1,-4.0,1.9
c1ccc(-c2cc(NC3CC3)nc(-c3ccccn3)n2)cc1,-0.9,5.7,92.3*,-1.0
CCOC(=O)CNC(=O)CSc1nnc2n(Cc3ccc(F)cc3)c3ccccc3n12,-0.2,6.5,6.5,-0.3
Cc1nc(SCc2nnc(-c3ccc([N+](=O)[O-])cc3)o2)c(C#N)c(C)c1C,-0.1,3.0,10.6,-1.4
Cc1cc(C)c2c(c1)/C(=N/Nc1ccc(S(N)(=O)=O)cc1[N+](=O)[O-])CCC2,-0.1,-1.8,0.2,0.5
COc1cccc(C(=O)N2CCN(c3cccc(C)c3C)CC2)c1,-0.1,8.1,32.8*,0.0
N=C1c2ccccc2C(=O)C1c1ccccc1 (configuration not stated),-0.2,64.6*,-33.3,-0.2
Cc1ccc(Nc2nc(-c3c(C)nc4ccccn34)cs2)c(C)c1,-0.1,-2.1,53.1*,-0.5
O=C(Nc1ccc(O)cc1)c1ccccc1Br,0.4,-0.7,75.7*,-0.2
Cc1cccc(OCC(=O)N(CCn2cccn2)c2nc3c(F)cccc3s2)c1,0.3,8.3,42.9*,1.4
CCn1c(SCC(=O)Nc2ccc(OC)cc2)nnc1C(C)Oc1ccccc1 (configuration not stated),0.0,4.7,15.3,-0.5
SMILES,FBW7 activator,MITF primary,TEAD-YAP block,GPR151 activ
CCOC(=O)N1CCC(NS(=O)(=O)c2ccc3[nH]c4c(c3c2)CCCC4)CC1,0.0,8.6,57.0*,-1.0
COc1ccc(/C(C)=N/NC(=O)c2ccccc2[N+](=O)[O-])cc1,0.4,8.2,1.5,0.2
O=C(NC1CCCCC1)c1ccc([N+](=O)[O-])cc1Cl,0.7,-2.1,39.9*,1.3
O=C(CSc1ccccc1)Nc1cccc(F)c1,0.1,4.0,-47.8,-1.1
Cc1ccc(-c2ccc(-c3nnc(N)o3)s2)s1,2.3*,-2.6,-23.8,-3.8
COC(=O)c1ccc(-c2cnc3ccc(NC4CCC(O)CC4)nn23)cc1 (configuration not stated),-0.4,-4.4,41.3*,0.7
CN(C)c1ccc(/C=N/NC(=O)c2cccc(O)c2)cc1,0.0,-3.9,60.1*,-5.7
COc1ccc(Br)cc1C1C=C(c2cccs2)Nc2nnnn21 (configuration not stated),0.1,17.1,41.8*,-0.3
O=C(Nc1ccc(O)cc1)c1ccc(N2C(=O)c3cccc([N+](=O)[O-])c3C2=O)cc1,0.2,2.2,34.8*,-1.1
COc1ccc(C(=O)On2c(C3CCCCC3)nc3ccccc3c2=O)cc1,-0.1,12.7,2.9,-1.0
COc1ccccc1C1NC(=O)c2[nH]nc(-c3ccc(C)cc3)c21 (configuration not stated),-0.1,9.1,55.1*,1.0
O=C(COc1ccc(Cl)cc1[N+](=O)[O-])Nc1ccccc1,-0.2,-5.8,33.7*,-1.4
Nc1ncnc(N/N=C/c2ccc3ncccc3c2)c1[N+](=O)[O-],-0.1,12.7,85.6*,-0.8
CN1C(=O)/C(=C2\SC(N3CCOCC3)=NC2=O)c2ccccc21,1.0,15.5,-8.4,-1.7
CC(=O)NC(c1cccs1)c1ccc2cccnc2c1O (configuration not stated),-0.2,70.0*,91.5*,-2.2
CCN(CC)CCNC(=O)CN1Cc2c(cnn2-c2ccccc2)C1=O,-0.1,17.1,0.6,-1.4
NC(=O)COC(=O)/C(=C/c1ccco1)n1nnnc1-c1ccccc1,-0.1,13.2,1.1,1.0
C=CCCC(=O)NCC1Cc2c(F)ccc(-c3ccncc3)c2O1 (configuration not stated),-0.2,5.4,1.1,-0.1
CN(Cc1ccccc1)S(=O)(=O)c1cc(Br)cnc1N,0.2,4.3,-2.2,-0.2
Cc1ccc(OCC(=O)Nc2ccc(F)c([N+](=O)[O-])c2)cc1C,-0.2,-8.1,12.8,0.5
O=[N+]([O-])c1ccc(Cl)c(-n2cnnn2)c1,-0.1,7.9,59.2*,0.9
Cc1nc2ccc(C(=O)N/N=C/c3cc([N+](=O)[O-])ccc3O)cc2[nH]1,1.9*,92.2*,-19.5,0.7
COc1ccc(-c2c(Nc3cccc(SC)c3)c(=O)c2=O)cc1,0.8,14.6,61.0*,0.6
COc1cc(NS(=O)(=O)c2ccc3c(c2)oc(=O)n3C)cc(OC)c1OC,-0.1,-2.2,48.2*,0.7
CC(=O)N1c2ccccc2NC2=C(C(=O)CCC2)C1c1cccs1 (configuration not stated),-0.1,-3.3,49.3*,1.2
CN(Cc1ccsc1)C(=O)C1CCN(c2cccc3c2C(=O)N(C2CC2)C3=O)CC1,0.1,-6.7,-11.3,-0.8
COc1ccc(C(=O)Nc2ncc(Cc3cccc(Cl)c3)s2)cc1OC,0.5,8.8,53.1*,1.1
